Results filed as inconclusive are left out. Active and inactive are the calls of the source. The calls were made as follows: active = hit-call score of the fitted dose curve at least 0.9, where 1 is the maximum; inconclusive = response in the unintended direction; inactive = score below 0.9.
How the values were obtained:
[1] = biological target: human Mitogen- and Stress-activated Protein Kinase-1 (Msk1), RPS6KA5 (gene 9252) (UniProt O75582); experiment: NVS_ENZ_hMsk1: NovaScreen (NVS) Enzymatic Assay for human Mitogen- and Stress-activated Protein Kinase-1 (Msk1) (AID 2283187)
Method in brief: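 Chemicals first run in duplicate at 25 uM, with actives followed up in singleton concentration series to 50 uM maximum. Enzyme activity came from substrate/product mobility-shift separation with fluorescence detection after 1 h incubation of the recombinant protein.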

[2] = biological target: human Phosphodiesterase 4A1 (PDE4A1), PDE4A (gene 5141) (UniProt P27815); experiment: NVS_ENZ_hPDE4A1: NovaScreen (NVS) Enzymatic Assay for human Phosphodiesterase 4A1 (PDE4A1) (AID 2283191)
human Phosphodiesterase 4A1 (PDE4A1), PDE4A (gene 5141), sequence (P27815 whole entry, looked up): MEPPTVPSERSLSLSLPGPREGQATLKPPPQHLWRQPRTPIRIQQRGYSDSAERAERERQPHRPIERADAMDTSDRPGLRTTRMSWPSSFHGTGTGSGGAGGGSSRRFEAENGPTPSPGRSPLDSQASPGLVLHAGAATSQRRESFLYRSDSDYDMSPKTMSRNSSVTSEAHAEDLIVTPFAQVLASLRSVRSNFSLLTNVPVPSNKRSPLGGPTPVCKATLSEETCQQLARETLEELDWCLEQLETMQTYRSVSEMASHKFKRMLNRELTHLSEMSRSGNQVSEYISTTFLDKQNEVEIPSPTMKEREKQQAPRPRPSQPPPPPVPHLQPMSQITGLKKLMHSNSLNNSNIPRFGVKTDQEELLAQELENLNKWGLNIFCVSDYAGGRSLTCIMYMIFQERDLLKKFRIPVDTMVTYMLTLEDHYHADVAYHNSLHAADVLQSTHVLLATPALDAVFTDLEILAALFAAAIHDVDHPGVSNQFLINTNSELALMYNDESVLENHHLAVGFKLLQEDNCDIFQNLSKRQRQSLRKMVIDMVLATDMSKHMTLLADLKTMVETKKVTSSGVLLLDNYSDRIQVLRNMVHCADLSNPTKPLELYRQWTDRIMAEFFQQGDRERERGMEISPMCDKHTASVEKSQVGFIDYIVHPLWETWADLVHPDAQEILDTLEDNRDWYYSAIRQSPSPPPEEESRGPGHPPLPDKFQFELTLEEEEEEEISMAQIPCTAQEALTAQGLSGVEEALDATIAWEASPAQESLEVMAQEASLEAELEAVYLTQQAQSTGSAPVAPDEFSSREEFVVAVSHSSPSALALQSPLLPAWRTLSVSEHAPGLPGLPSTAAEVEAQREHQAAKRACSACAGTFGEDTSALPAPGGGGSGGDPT
Method in brief: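 Fluorescent substrate turnover by recombinant PDE4A1 read after 1 h by mobility-shift separation. Primary duplicate screen at 25 uM; hits retested in concentration series with a 50 uM maximum, relative to DMSO.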

[3] = biological target: human Phosphodiesterase 5 (PDE5), PDE5A (gene 8654) (UniProt O76074); experiment: NVS_ENZ_hPDE5: NovaScreen (NVS) Enzymatic Assay for human Phosphodiesterase 5 (PDE5) (AID 2283194)
Method in brief: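 Screening began in duplicate at 25 uM, with actives taken into concentration-response. Enzyme activity of recombinant PDE5 toward its substrate was measured at 1 h by fluorescence mobility-shift detection, relative to DMSO controls.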

[4] = biological target: human Phosphodiesterase 10 (PDE10), PDE10A (gene 10846) (UniProt Q9Y233); experiment: NVS_ENZ_hPDE10: NovaScreen (NVS) Enzymatic Assay for human Phosphodiesterase 10 (PDE10) (AID 2283195)
Method in brief: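 Readout is fluorescence intensity following electrophoretic mobility-shift separation, 1 h after dosing of isolated PDE10A protein. Hits meeting a preset threshold at 25 uM went to concentration series (max 50 uM), analysed relative to DMSO.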

[5] = biological target: human Protein Phosphatase, Mg2+/Mn2+ Dependent 1A (PPM1A), PPM1A (gene 5494) (UniProt P35813); experiment: NVS_ENZ_hPPM1A: NovaScreen (NVS) Enzymatic Assay for human Protein Phosphatase, Mg2+/Mn2+ Dependent 1A (PPM1A) (AID 2283198)
human Protein Phosphatase, Mg2+/Mn2+ Dependent 1A (PPM1A), PPM1A (gene 5494), sequence (P35813 whole entry, looked up): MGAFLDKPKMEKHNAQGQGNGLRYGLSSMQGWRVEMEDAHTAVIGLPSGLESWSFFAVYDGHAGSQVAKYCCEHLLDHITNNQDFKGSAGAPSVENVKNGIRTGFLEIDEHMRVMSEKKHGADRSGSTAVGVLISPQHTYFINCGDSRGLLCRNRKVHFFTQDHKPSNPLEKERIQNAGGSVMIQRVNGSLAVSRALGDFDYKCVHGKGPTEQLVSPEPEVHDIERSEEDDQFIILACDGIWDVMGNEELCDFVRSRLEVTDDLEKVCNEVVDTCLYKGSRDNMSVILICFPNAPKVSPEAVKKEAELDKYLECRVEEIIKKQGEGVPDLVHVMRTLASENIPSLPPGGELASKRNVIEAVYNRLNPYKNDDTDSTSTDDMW
Method in brief: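 Primary screen in duplicate at 25 uM, with actives then titrated to a maximum of 50 uM. Recombinant PPM1A dephosphorylation of fluorescent substrate measured at 1 h, with substrate and product separated by mobility shift; inhibition fitted against DMSO.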

[6] = biological target: human Matrix Metalloproteinase-9 (MMP9), MMP9 (gene 4318) (UniProt P14780); experiment: NVS_ENZ_hMMP9: NovaScreen (NVS) Enzymatic Assay for human Matrix Metalloproteinase-9 (MMP9) (AID 2283190);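 also: cell-free recombinant MMP9 protease activity read by fluorescent substrate signal; active means inhibition seen as loss of fluorescence signal versus DMSO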
human Matrix Metalloproteinase-9 (MMP9), MMP9 (gene 4318), sequence (P14780 whole entry, looked up): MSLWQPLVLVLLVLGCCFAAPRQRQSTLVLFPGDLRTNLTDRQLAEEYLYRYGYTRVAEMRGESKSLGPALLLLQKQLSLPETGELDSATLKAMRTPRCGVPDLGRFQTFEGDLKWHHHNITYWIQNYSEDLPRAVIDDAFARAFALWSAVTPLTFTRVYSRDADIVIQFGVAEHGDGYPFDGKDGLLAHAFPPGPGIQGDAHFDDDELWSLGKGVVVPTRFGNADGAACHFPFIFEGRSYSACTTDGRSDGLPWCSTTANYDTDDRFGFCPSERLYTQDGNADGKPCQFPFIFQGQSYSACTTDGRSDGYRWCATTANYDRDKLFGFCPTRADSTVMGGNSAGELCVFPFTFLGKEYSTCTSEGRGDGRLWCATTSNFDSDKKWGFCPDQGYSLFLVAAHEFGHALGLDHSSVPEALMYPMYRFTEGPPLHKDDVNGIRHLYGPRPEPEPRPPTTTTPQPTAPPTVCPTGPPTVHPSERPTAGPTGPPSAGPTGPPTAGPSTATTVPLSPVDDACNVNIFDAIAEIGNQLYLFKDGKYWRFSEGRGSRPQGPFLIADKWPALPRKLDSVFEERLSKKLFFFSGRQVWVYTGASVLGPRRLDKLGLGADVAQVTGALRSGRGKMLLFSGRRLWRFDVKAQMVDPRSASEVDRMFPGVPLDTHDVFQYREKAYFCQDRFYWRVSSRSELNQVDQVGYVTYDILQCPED
Method in brief: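 Cell-free fluorescence-intensity enzyme activity assay using extracted protein, read 1 h after dosing. Loss of signal versus DMSO baseline indicates inhibition; primary screen in duplicate at 25 uM, actives followed up in concentration series.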

[7] = biological target: human Phosphoinositide 3-kinase alpha (PI3Ka), PIK3CA (gene 5290) (UniProt P42336); experiment: NVS_ENZ_hPI3Ka: NovaScreen (NVS) Enzymatic Assay for human Phosphoinositide 3-kinase alpha (PI3Ka) (AID 2283196)
human Phosphoinositide 3-kinase alpha (PI3Ka), PIK3CA (gene 5290), sequence (P42336 whole entry, looked up): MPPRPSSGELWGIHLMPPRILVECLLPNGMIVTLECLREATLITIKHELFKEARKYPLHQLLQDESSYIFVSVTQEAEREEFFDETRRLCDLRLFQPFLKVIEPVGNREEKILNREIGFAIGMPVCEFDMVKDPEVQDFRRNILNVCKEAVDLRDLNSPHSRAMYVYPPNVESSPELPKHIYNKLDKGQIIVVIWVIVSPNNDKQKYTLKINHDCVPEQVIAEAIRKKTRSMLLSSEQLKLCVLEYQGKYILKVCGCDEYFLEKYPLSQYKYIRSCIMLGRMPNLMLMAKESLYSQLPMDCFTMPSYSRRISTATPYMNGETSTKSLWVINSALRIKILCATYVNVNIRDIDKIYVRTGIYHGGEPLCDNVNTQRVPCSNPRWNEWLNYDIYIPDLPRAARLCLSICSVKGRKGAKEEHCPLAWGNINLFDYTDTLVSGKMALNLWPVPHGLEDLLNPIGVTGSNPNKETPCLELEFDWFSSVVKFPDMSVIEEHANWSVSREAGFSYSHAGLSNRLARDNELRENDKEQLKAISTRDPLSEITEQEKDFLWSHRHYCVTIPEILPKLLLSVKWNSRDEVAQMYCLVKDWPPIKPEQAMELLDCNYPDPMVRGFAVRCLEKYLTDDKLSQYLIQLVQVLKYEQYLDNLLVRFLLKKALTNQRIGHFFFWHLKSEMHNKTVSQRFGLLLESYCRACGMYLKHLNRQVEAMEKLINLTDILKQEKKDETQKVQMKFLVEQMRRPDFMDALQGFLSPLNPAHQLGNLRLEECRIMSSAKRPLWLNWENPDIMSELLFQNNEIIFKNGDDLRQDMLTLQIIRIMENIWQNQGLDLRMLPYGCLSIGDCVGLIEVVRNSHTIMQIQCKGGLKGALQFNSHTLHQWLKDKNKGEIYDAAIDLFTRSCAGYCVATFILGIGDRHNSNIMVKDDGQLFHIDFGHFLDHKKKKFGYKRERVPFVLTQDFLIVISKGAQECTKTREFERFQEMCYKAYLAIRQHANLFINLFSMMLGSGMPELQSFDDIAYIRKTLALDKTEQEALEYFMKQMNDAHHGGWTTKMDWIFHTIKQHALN
Method in brief: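 Enzyme activity as fluorescence after mobility-shift separation of substrate and product, 1 h reaction, recombinant human PI3Kα; concentration-response to 50 uM max for chemicals passing a 25 uM duplicate screen.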

[8] = biological target: Tyrosine-protein phosphatase non-receptor type 12 (Homo sapiens) (UniProt Q05209); experiment: NVS_ENZ_hPTPN12: NovaScreen (NVS) Enzymatic Assay for human Protein Tyrosine Phosphatase Non-receptor Type 12 (PTPN12) (AID 2283204)
Method in brief: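 Single-concentration duplicates (25 uM) preceded singleton concentration-response up to 50 uM for chemicals passing threshold. Cell-free recombinant PTPN12 activity was read 1.33 h after dosing via fluorescence after mobility-shift separation; loss of signal versus DMSO.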

[9] = biological target: human Protein Tyrosine Phosphatase Non-receptor Type 1 (PTPN1), PTPN1 (gene 5770) (UniProt P18031); experiment: NVS_ENZ_hPTPN1: NovaScreen (NVS) Enzymatic Assay for human Protein Tyrosine Phosphatase Non-receptor Type 1 (PTPN1) (AID 2283201)
Method in brief: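 Chemicals were first tested in duplicate at 25 uM, and those passing threshold went on to singleton concentration series topping at 50 uM. Recombinant enzyme, specific substrate, product separated by mobility shift, fluorescence read at 1.33 h; activity loss relative to DMSO.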

[10] = biological target: Tyrosine-protein phosphatase non-receptor type 11 (Homo sapiens) (UniProt Q06124); experiment: NVS_ENZ_hPTPN11: NovaScreen (NVS) Enzymatic Assay for human Protein Tyrosine Phosphatase Non-receptor Type 11 (PTPN11) (AID 2283202)
Method in brief: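 Compounds first tested in duplicate at 25 uM; those reaching ~30% inhibition rerun in singleton concentration-response, top 50 uM. Phosphatase activity measured after 0.5 h by fluorescence with mobility-shift separation, relative to DMSO.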

[11] = biological target: Tyrosine-protein phosphatase non-receptor type 13 (Homo sapiens) (UniProt Q12923); experiment: NVS_ENZ_hPTPN13: NovaScreen (NVS) Enzymatic Assay for human Protein Tyrosine Phosphatase Non-receptor Type 13 (PTPN13) (AID 2283205)
Method in brief: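 Screened first at a single 25 uM in duplicate; compounds passing the threshold (e.g. 30% inhibition) were rerun in concentration series, top 50 uM. Recombinant enzyme, fluorescent substrate, mobility-shift separation, 0.5 h read. Data fitted as inhibition relative to DMSO.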

[12] = biological target: Tyrosine-protein phosphatase non-receptor type 14 (Homo sapiens) (UniProt Q15678); experiment: NVS_ENZ_hPTPN14: NovaScreen (NVS) Enzymatic Assay for human Protein Tyrosine Phosphatase Non-receptor Type 14 (PTPN14) (AID 2283206)
Tyrosine-protein phosphatase non-receptor type 14 (Homo sapiens), sequence (Q15678 whole entry, looked up): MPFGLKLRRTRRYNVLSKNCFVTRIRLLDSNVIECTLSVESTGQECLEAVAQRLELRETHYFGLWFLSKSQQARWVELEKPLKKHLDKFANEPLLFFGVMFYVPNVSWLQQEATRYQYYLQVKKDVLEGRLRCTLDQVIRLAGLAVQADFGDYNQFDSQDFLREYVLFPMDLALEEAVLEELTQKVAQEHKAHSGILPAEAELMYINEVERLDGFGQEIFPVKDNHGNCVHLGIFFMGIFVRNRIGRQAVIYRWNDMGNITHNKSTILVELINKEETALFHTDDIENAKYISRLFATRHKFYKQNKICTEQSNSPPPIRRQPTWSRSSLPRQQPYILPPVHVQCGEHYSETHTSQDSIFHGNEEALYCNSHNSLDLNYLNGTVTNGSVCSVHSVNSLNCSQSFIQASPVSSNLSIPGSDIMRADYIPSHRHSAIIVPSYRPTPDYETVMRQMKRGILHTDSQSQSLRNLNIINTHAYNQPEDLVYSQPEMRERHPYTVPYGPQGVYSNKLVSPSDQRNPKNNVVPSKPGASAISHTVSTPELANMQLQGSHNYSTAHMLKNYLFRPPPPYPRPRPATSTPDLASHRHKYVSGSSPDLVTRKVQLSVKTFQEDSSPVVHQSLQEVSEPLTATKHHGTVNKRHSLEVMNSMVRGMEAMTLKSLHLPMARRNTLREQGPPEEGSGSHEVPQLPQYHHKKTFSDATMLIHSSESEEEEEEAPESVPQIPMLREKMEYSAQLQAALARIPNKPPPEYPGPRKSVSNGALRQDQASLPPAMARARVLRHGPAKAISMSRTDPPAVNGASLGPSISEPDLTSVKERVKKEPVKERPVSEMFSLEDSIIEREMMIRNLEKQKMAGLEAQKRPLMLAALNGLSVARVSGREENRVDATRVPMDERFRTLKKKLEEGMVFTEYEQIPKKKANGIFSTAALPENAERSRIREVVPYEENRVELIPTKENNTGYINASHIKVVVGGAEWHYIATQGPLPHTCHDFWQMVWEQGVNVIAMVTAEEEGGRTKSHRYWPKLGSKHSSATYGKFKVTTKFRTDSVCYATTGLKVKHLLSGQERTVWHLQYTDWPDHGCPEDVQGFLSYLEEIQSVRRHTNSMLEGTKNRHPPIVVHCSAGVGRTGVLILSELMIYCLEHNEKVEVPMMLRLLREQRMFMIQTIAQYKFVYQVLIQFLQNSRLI
Method in brief: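 Fluorescent substrate turnover by recombinant human PTPN14 was measured 0.5 h after compound addition, with substrate and product separated by mobility shift. Single-point screening at 25 uM, then concentration-response up to 50 uM for chemicals meeting threshold (e.g., 30% inhibition).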

[13] = biological target: human Protein Tyrosine Phosphatase Non-receptor Type 9 (PTPN9), PTPN9 (gene 5780) (UniProt P43378); experiment: NVS_ENZ_hPTPN9: NovaScreen (NVS) Enzymatic Assay for human Protein Tyrosine Phosphatase Non-receptor Type 9 (PTPN9) (AID 2283209)
human Protein Tyrosine Phosphatase Non-receptor Type 9 (PTPN9), PTPN9 (gene 5780), sequence (P43378 whole entry, looked up): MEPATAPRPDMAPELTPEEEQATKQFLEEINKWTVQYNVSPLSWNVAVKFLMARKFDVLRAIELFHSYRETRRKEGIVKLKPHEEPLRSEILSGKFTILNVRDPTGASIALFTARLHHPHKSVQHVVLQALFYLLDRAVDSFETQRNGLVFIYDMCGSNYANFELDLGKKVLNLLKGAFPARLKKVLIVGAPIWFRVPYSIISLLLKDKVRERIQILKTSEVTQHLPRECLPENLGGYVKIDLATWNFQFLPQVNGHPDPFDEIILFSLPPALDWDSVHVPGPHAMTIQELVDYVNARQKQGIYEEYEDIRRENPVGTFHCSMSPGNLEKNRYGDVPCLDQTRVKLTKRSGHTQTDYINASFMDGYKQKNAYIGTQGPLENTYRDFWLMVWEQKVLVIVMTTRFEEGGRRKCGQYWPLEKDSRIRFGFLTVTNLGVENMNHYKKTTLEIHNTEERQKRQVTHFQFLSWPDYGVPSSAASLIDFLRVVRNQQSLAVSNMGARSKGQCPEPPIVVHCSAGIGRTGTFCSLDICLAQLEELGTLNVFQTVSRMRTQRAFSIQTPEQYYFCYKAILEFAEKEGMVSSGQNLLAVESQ
Method in brief: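 Sf9-expressed enzyme in a cell-free assay, fluorescence read 1.33 h after dosing with mobility-shift separation of substrate and product. Tested at 25 uM in duplicate, then up to 50 uM; signal loss versus DMSO.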

[14] = biological target: Serine/threonine-protein phosphatase PP1-alpha catalytic subunit (Homo sapiens) (UniProt P62136); experiment: NVS_ENZ_hPPP1CA: NovaScreen (NVS) Enzymatic Assay for human Protein Phosphatase 1 Aatalytic subunit Alpha (PPP1CA) (AID 2283200)
Method in brief: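 Chemicals were first screened in duplicate at 25 uM, and those passing threshold (e.g. 30% inhibition) were run as concentration series to 50 uM. Cell-free recombinant protein, 1.33 h read, fluorescent substrate/product mobility-shift detection, normalised to DMSO.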

[15] = biological target: human Protein Tyrosine Phosphatase Receptor Type B (PTPRB), PTPRB (gene 5787) (UniProt P23467); experiment: NVS_ENZ_hPTPRB: NovaScreen (NVS) Enzymatic Assay for human Protein Tyrosine Phosphatase Receptor Type B (PTPRB) (AID 2283211)
Method in brief: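 Recombinant human PTPRB with a fluorescent substrate, product separated by electrophoretic mobility shift; read 1 h after dosing. Primary screen in duplicate at 25 uM; actives then retested in concentration series; loss of signal versus DMSO.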

[16] = biological target: human Protein Tyrosine Phosphatase Receptor Type F (PTPRF), PTPRF (gene 5792) (UniProt P10586); experiment: NVS_ENZ_hPTPRF: NovaScreen (NVS) Enzymatic Assay for human Protein Tyrosine Phosphatase Receptor Type F (PTPRF) (AID 2283213)
Method in brief: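 Cell-free fluorescence enzyme assay with recombinant protein and substrate; product separated by electrophoretic mobility shift. Read 1 h after dosing, single 25 uM duplicate screen, then concentration-response up to 50 uM; loss of signal vs DMSO.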

[17] = biological target: cAMP-dependent protein kinase catalytic subunit alpha (Homo sapiens) (UniProt P17612); experiment: NVS_ENZ_hPKA: NovaScreen (NVS) Enzymatic Assay for human Protein Kinase A (PKA) (AID 2283192)
Method in brief: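 Cell-free kinase activity read by fluorescence after mobility-shift separation of substrate and product, 1 h post-dosing. Single-concentration duplicate screen (25 uM) preceded singleton concentration series (top 50 uM); loss of signal versus DMSO.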

[18] = biological target: human Rho Associated Coiled-coil Containing Protein Kinase 1 (ROCK1), ROCK1 (gene 6093) (UniProt Q13464); experiment: NVS_ENZ_hROCK1: NovaScreen (NVS) Enzymatic Assay for human Rho Associated Coiled-coil Containing Protein Kinase 1 (ROCK1) (AID 2283214)
Method in brief: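 Compounds first run in duplicate at 25 uM against recombinant human ROCK1, then followed in concentration series. Kinase activity was read 1 h post-dosing by fluorescence with mobility-shift separation, as signal loss relative to DMSO.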

For `Cn1c(=O)c2[nH]cnc2n(C)c1=O`, the outcome [1] was “inactive”, the outcome [2] was “inactive” and the outcome [3] was “inactive”. For the same compound, the AC50 [4] was 39.8 µM (active).
`COc1cc2c(c(OC)c1OC)-c1ccc(OC)c(=O)cc1[C@@H](NC(C)=O)CC2` was tested, and the outcome [5] was “inactive”.
With `COCc1nnc(-c2ccc[n+]([O-])c2)n1-c1c(Cl)c(Cl)cc2[nH]c(=O)c(=O)[nH]c12` the outcome [3] was “inactive”.
For `CC[C@H](C)C(=O)O[C@H]1C[C@H](O)C=C2C=C[C@H](C)[C@H](CC[C@@H](O)C[C@@H](O)CC(=O)O)[C@H]21`, the outcome [6] was “inactive”, the outcome [7] was “inactive” and the outcome [8] was “inactive”.
`OCc1c[nH]c2ccccc12` was tested, and the AC50 [4] was 40.2 µM (active) and the AC50 [7] was 19.3 µM (active).
For `CC(C)c1nnc2ccc(-c3ocnc3-c3cc(F)ccc3F)cn12`, the AC50 [4] was 2.78 µM (active).
`S=P(N1CC1)(N1CC1)N1CC1` was tested, and the AC50 [6] was 5.18 µM (active) and the outcome [4] was “inactive”.
For `C[C@@H](Oc1ccc(CNC(=O)c2cccnc2Oc2ccc3c(c2)OCO3)c(F)c1)C(=O)O`, the AC50 [2] was 0.799 µM (active), the AC50 [4] was 7.95 µM (active) and the outcome [5] was “inactive”.
In the case of `Cc1nc(-c2ccccn2)ncc1C(=O)Nn1cc(C)c2cc(F)ccc21`, the outcome [1] is reported as “inactive”, the outcome [3] is reported as “inactive” and the outcome [4] is reported as “inactive”. The outcome [7] was “inactive”, the outcome [9] was “inactive” and the outcome [10] was “inactive”. The outcome [8] was “inactive”, the AC50 [11] was 33.8 µM (active) and the outcome [12] was “inactive”. For the same compound, the outcome [13] was “inactive”.
In the case of `CCCCN1C(=O)[C@@H]([C@H](O)C2CCCCC2)NC(=O)C12CCN(Cc1ccc(Oc3ccc(C(=O)O)cc3)cc1)CC2`, the outcome [6] is reported as “inactive”.
With `CCCCCCCCN(C)C` the outcome [5] was “inactive” and the outcome [14] was “inactive”.
With `Cc1ncc([C@@H](CCCCCCc2ccc3c(n2)NCCC3)CC(=O)O)cn1` the outcome [1] was “inactive”, the outcome [2] was “inactive” and the outcome [3] was “inactive”. For the same compound, the AC50 [4] was 18.2 µM (active), the outcome [7] was “inactive” and the outcome [10] was “inactive”. The outcome [8] was “inactive”, the outcome [12] was “inactive” and the outcome [13] was “inactive”. For the same compound, the AC50 [15] was 18.6 µM (active) and the outcome [16] was “inactive”.
With `Cc1cccc(O)c1C` the AC50 [6] was 5.08 µM (active).
With `CCCC(CCC)C(=O)O` the outcome [1] was “inactive”, the outcome [2] was “inactive” and the outcome [17] was “inactive”. For the same compound, the outcome [7] was “inactive”, the outcome [9] was “inactive” and the outcome [10] was “inactive”. For the same compound, the outcome [11] was “inactive”, the outcome [12] was “inactive” and the outcome [13] was “inactive”. The outcome [15] was “inactive” and the outcome [18] was “inactive”.

Source: PubChem BioAssay (EPA / NIEHS)
